In the library only some 4.5% were active in any assay of this set; here they are far more common.
TPT1 inh: blocks Candida albicans tRNA 2'-phosphotransferase; recombinant caTPT1, FP RNA substrate dephosphorylation; inhibition, % at 5 µM; 300,000 compounds, 0.81% hits;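 active = inhibition above the mean of all tested compounds plus 3 SD, set per screening campaign, cut at about 24% in these data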;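 note: plate controls were DMSO alone for no effect and ferristatin control at 100 nM for full effect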
EBNA-1 inhibitor: blocks EBNA-1 binding to DNA; EBNA-1 DNA binding, fluorescence polarization; inhibition, % at 14.8 µM; 300,000 compounds, 0.34% hits; AID 1950; in the data active = inhibition above about 28%
GRIN3A LBD mod: NR3A (human) ligand-binding domain modulation | 340,000 compounds, 2.5% hits | Tm shift relative to glycine control, % at 25 µM | NR3A LBD differential scanning fluorimetry, Tm shift; 0% = protein alone, 100% = glycine-bound protein;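 active = melting temperature shift of at least 10% of the positive control shift, at one fixed dose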
dFosB activator: activators of mouse delta FosB homodimer | P13346 | purified delta FosB, TAMRA-CDK5 oligo fluorescence polarization; percent of positive-control signal above neutral wells | activation, % at 25 µM | 340,000 compounds, 0.99% hits;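 active = mean activation above about 17%, with every replicate also reaching it, limit read from the data, passing the limit was not always enough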
Target sequence (P13346 whole entry, looked up): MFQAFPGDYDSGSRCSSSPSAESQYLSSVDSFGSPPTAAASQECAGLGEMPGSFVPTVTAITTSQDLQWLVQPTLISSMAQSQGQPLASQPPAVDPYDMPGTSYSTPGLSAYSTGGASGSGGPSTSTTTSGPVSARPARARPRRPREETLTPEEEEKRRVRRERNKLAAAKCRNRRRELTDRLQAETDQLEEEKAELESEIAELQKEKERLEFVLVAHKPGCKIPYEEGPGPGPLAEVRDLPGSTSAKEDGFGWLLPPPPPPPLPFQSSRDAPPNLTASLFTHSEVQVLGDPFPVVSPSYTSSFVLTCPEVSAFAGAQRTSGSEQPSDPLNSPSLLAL
ZTA counter: ZTA (EBV) inhibition in EBNA-1 counter-screen. 320,000 compounds, 0.15% hits. inhibition, % at 11 µM. ZTA-DNA binding, fluorescence polarization. P03206. AID 2234; in the data active = inhibition above about 33%
Rpn11 inh: Rpn11 (human) deubiquitinase inhibition. 360,000 compounds, 0.59% hits. human 26S proteasome, Ub4-pepOG fluorescence polarization; 20S core pre-blocked with epoxomicin. inhibition, % at 20 µM. O00487;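 active = inhibition at 20 µM, scaled to each plate's controls, above about 33%, limit read from the data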
caTPT1 confirm: TPT1 (C. albicans) inhibition, confirmation. shares compounds with TPT1 inh. recombinant caTPT1, fluorescence polarization, RNase T1 coupled. inhibition, % at 5 µM. 2,400 compounds, 74% hits. AID 2149;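 active = inhibition above the primary screen limit, the mean inhibition of all tested compounds plus 3 SD, cut at about 25% in these data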
RNase T1 counter: RNase T1 inhibition in TPT1 counter-screen; shares compounds with TPT1 inh; RNase T1 cleavage, fluorescence polarization, 1536-well; inhibition, % at 5 µM; 2,400 compounds, 83% hits; AID 2153;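 active = inhibition above the solvent-only control well mean plus 3 SD, limit set per screening run, cut at about 23% in these data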;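 note: plate controls were DMSO wells with enzyme for no effect and wells without RNase T1 for full effect; inhibitors block cleavage so intact labeled substrate keeps polarization high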
Target sequence (P00651 whole entry, looked up): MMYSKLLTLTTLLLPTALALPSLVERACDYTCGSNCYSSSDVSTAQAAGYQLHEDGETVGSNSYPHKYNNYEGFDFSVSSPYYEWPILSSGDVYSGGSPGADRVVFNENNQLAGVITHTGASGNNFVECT
* hit, by the source's call; x = not tested or not shown.

SMILES	TPT1 inh	EBNA-1 inhibitor	GRIN3A LBD mod	dFosB activator	ZTA counter	Rpn11 inh	caTPT1 confirm	RNase T1 counter
CCOC(=O)/C(C#N)=C/C=C1\C=Cc2ccccc2N1CC	79.0*	3.3	7.8	-24.6	0.2	x	83.5*	92.6*
CCCCN1CCN=C1Nc1ccccc1	1.1	5.6	-1.0	9.0	9.0	-5.4	x	x
CC(OC(=O)CC1CCCC1)C(=O)Nc1ccc(Cl)cn1 (stereo not given)	-0.7	-1.7	0.9	-1.1	4.6	6.3	x	x
Cc1ccccc1OCC(=O)NCC(=O)N/N=C/c1cccc([N+](=O)[O-])c1	2.4	-1.6	x	x	1.3	x	x	x
C=CCn1c(SCC(=O)N(CC)C2CCS(=O)(=O)C2)nc2ccccc2c1=O (stereo not given)	52.5*	1.9	0.8	-6.1	-7.9	1.0	12.9	14.7
Cc1ccc(/C(C#N)=C\c2ccc(N3CCOCC3)o2)cc1	121.4*	4.1	-58.7	-15.2	6.4	x	153.8*	147.2*
Cc1ccc(-c2nnc(Nc3ccc4c(c3)OCO4)c3ccccc23)cc1S(=O)(=O)NC(C)C	52.5*	-15.2	-2.2	-22.5	-6.2	14.6	7.1	11.9
Cc1ccc(C2=NOC(=O)/C2=C\c2ccc(C)o2)cc1	40.4*	7.8	13.4*	-13.1	-3.3	9.6	9.7	15.0
O=C(C[n+]1ccccc1)c1ccc(-c2ccccc2)cc1	39.8*	4.6	1.0	-1.4	-5.0	6.2	3.8	9.2
O=C(CCCOc1ccc(Br)cc1)NCCc1ccc(OC(F)F)cc1	-2.3	2.5	-5.6	-5.6	-28.0	6.2	x	x
CC(=O)Oc1ccc(-c2csc(Nc3ccc(S(N)(=O)=O)cc3)n2)cc1	-1.3	5.3	2.7	-15.0	4.6	-3.5	x	x
COc1ccc(C(=O)Oc2cccc(/C=N/NC(N)=S)c2)cc1	-0.1	7.2	-1.3	-1.7	-4.8	-3.2	x	x
CC(=O)NN1C(=O)/C(=C\c2ccc(O)cc2)SC1=S	36.6*	3.4	0.2	-0.6	-11.5	x	40.5*	48.2*
CCN(CC)c1ccc(/C=C/C(=O)c2ccc(Br)cc2)cc1	97.1*	1.7	3.2	-3.0	8.0	x	94.3*	95.6*
CCCC(=O)OC1CCS(=O)(=O)c2sccc21 (stereo not given)	-1.5	3.5	1.3	-0.7	17.4	4.9	x	x
Cc1c(Cc2ccccc2)sc(/N=C/c2ccc3ccccc3c2)c1C(N)=O	55.6*	2.8	0.3	-6.2	-3.0	31.2	7.6	13.1
CC(=O)NC/C(C)=N\Nc1ccc([N+](=O)[O-])cc1	32.1*	1.0	-1.4	0.6	8.8	36.3	42.9*	54.7*
C=CCN(Cc1cccs1)C(=O)CN1CCN(S(=O)(=O)c2ccc3c(c2)OCCCO3)CC1	x	x	0.2	-10.4	11.5	3.1	x	x
c1coc(CNc2c3c(nc4ccccc24)CCC3)c1	25.5*	6.0	-2.6	-5.6	-8.9	-35.2	24.4*	34.7*
CC1(c2nnc(Cc3ccccc3)o2)CC(c2ccc(OC(F)(F)F)cc2)=NO1 (stereo not given)	-2.9	-1.6	-3.3	-4.0	4.6	2.2	x	x
CCc1noc(C)c1C(=O)N(CC(C)C)c1c(N)n(Cc2ccccc2)c(=O)[nH]c1=O	x	x	0.4	-3.8	x	0.7	x	x
Cc1cc2nc3s/c(=C/c4ccc(-c5ccccc5C(=O)O)o4)c(=O)n3c2cc1C	111.5*	15.5	6.1	-22.0	-6.8	x	125.1*	123.3*
Cc1c(NC(=O)Cc2noc3ccccc23)cccc1[N+](=O)[O-]	74.4*	-0.8	0.8	-12.0	-8.8	1.7	10.5	10.8
COc1cc(Cc2ccc(N)c(OC)c2)ccc1N	0.5	2.4	-0.8	0.2	5.0	-1.6	x	x
C=CCN1/C(=C2/SC(=S)N(C)C2=O)Sc2ccccc21	34.8*	13.0	x	x	4.2	x	59.2*	73.0*
SMILES	TPT1 inh	EBNA-1 inhibitor	GRIN3A LBD mod	dFosB activator	ZTA counter	Rpn11 inh	caTPT1 confirm	RNase T1 counter
CC(=Nc1ccc(O)cc1)c1sc2ccccc2c1O	54.9*	2.3	-6.3	-4.4	8.2	21.1	65.1*	79.5*
N#CC1(C#N)CC(C=O)=C(N)C1(C#N)CC(=O)c1ccc(F)cc1 (stereo not given)	56.9*	1.9	-6.1	-6.2	-5.4	11.9	31.6*	42.5*
O=C(NCC(=O)N1CCN(c2ccccc2)CC1)c1ccco1	-1.4	-6.6	1.5	-1.2	-1.1	-4.1	x	x
COC(=O)Cn1c(=O)c2c(n(Cc3ccccc3)c1=O)N/C(=C/c1ccc(Br)cc1)C2=O	43.2*	-0.3	-2.6	-3.0	-3.2	x	32.3*	47.0*
COc1c2ccc(OCC/C(C)=C/C(=O)C=C(C)C)cc2nc2occc12	x	x	-3.1	-11.5	x	18.3	x	x
CCCCNC(=O)CSc1nc(CCC)nc2ccccc12	1.4	1.1	-17.1	-7.0	9.6	-7.7	x	x
Cn1c(O)c(/C=N/NC(=O)c2cc3ccccc3cc2O)c2ccccc21	121.5*	3.9	21.3*	3.2	7.8	x	127.4*	124.7*
CC1=Nc2ccc3ccccc3c2C1(C)C	84.7*	2.9	-0.3	-4.7	-1.6	x	44.2*	55.4*
CCOC(=O)c1cc(-c2ccccc2)sc1NC(=O)CC	-1.7	-1.3	1.9	-2.3	-7.3	-2.2	x	x
CCCCCN(C(=O)CCC(=O)OCc1ccc(C(C)(C)C)cc1)c1c(N)n(CCCC)c(=O)[nH]c1=O	2.3	-9.4	1.6	-0.2	-4.6	0.8	x	x
CCCCC(=O)Nc1ccc(Cl)cn1	-2.9	-0.9	1.4	-2.0	-2.5	1.3	x	x
Cc1ccc(OCC(=O)N2CCN(c3ccc([N+](=O)[O-])c(N4CCOCC4)c3)CC2)cc1	30.8*	0.8	-10.3	-9.8	-3.0	-8.6	2.9	16.9
O=C1NC(=Nc2ccccc2Cl)S/C1=C\c1cc([N+](=O)[O-])ccc1O	87.8*	0.0	20.5*	-17.7	26.4	x	98.6*	98.8*
CCOC(=O)c1ccc(Nc2ncnc3nc[nH]c23)cc1	-1.0	2.0	-22.6	-4.6	-13.9	-1.8	x	x
CCCN1C=CC(=C/C=C(\C#N)C(=O)OCC)C=C1	180.6*	-1.4	x	x	-11.1	x	189.8*	176.6*
CC(C)c1c(C(=O)N/N=C/c2ccncc2)nnn1-c1nonc1N	-3.1	5.5	-10.8	-0.8	-8.2	0.0	x	x
O=c1c2ccccc2c(/C=N/c2nnc(Cc3ccccc3)s2)c(O)n1-c1ccc(Cl)cn1	25.1*	3.1	-3.1	-11.6	-2.1	x	153.8*	146.2*
